Results reported in ChEMBL document CHEMBL1961873, “Compounds: GSK PKIS; Assays: Nanosyn kinase panel” (2012).

Columns and labels:
[1] = biological target: Fibroblast growth factor receptor 4 (Homo sapiens) (UniProt P22455); conditions: at 1 µM;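 note: reported figure is the averaged percent inhibition of FGFR4, from the GSK PKIS kinase screening panel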
[2] = biological target: Tyrosine-protein kinase Fgr (Homo sapiens) (UniProt P09769); conditions: at 0.1 µM
[3] = biological target: Tyrosine-protein kinase Fgr (Homo sapiens) (UniProt P09769); conditions: at 1 µM
[4] = biological target: Vascular endothelial growth factor receptor 1 (Homo sapiens) (UniProt P17948); conditions: at 0.1 µM
Sequence of Vascular endothelial growth factor receptor 1 (Homo sapiens) (P17948 whole entry): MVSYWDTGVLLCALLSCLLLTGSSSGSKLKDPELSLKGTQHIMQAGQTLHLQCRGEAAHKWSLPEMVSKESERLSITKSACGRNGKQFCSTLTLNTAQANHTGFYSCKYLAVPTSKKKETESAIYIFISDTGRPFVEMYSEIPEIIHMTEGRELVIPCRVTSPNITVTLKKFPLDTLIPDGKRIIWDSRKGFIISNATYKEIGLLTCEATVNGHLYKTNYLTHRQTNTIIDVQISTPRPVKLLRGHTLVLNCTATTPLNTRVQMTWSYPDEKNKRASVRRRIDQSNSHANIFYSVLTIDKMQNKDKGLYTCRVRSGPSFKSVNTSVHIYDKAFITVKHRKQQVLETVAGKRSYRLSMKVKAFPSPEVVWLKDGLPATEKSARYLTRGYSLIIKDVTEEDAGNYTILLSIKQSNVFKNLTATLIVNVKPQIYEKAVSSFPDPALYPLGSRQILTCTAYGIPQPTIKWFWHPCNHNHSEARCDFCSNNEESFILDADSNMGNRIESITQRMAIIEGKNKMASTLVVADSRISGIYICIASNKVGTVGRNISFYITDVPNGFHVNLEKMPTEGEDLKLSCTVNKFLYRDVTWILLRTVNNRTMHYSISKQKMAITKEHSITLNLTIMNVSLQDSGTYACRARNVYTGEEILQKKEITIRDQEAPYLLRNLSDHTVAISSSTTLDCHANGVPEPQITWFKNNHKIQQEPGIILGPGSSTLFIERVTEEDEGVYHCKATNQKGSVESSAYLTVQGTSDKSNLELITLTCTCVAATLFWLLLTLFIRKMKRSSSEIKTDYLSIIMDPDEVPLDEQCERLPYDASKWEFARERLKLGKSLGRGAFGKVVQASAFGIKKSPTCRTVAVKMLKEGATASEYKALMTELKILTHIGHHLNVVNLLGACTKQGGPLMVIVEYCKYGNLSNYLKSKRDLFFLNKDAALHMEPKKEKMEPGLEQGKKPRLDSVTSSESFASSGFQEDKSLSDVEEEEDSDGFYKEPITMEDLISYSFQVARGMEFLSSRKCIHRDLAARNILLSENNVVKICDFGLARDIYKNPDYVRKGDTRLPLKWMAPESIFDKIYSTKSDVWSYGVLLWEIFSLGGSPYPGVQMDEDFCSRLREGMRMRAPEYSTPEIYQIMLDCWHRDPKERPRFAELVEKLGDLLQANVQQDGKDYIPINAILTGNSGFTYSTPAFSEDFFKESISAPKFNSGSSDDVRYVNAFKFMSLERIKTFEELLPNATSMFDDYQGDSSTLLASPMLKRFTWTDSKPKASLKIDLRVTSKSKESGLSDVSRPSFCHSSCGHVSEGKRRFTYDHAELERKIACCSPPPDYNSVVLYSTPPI

[5] = biological target: Vascular endothelial growth factor receptor 1 (Homo sapiens) (UniProt P17948); conditions: at 1 µM
[6] = biological target: Receptor-type tyrosine-protein kinase FLT3 (Homo sapiens) (UniProt P36888); conditions: at 0.1 µM
[7] = biological target: Receptor-type tyrosine-protein kinase FLT3 (Homo sapiens) (UniProt P36888); conditions: at 1 µM
[8] = tested on: T1, Receptor-type tyrosine-protein kinase FLT3 (Homo sapiens), P36888 [D835Y]; conditions: at 0.1 µM
T1 sequence (whole entry): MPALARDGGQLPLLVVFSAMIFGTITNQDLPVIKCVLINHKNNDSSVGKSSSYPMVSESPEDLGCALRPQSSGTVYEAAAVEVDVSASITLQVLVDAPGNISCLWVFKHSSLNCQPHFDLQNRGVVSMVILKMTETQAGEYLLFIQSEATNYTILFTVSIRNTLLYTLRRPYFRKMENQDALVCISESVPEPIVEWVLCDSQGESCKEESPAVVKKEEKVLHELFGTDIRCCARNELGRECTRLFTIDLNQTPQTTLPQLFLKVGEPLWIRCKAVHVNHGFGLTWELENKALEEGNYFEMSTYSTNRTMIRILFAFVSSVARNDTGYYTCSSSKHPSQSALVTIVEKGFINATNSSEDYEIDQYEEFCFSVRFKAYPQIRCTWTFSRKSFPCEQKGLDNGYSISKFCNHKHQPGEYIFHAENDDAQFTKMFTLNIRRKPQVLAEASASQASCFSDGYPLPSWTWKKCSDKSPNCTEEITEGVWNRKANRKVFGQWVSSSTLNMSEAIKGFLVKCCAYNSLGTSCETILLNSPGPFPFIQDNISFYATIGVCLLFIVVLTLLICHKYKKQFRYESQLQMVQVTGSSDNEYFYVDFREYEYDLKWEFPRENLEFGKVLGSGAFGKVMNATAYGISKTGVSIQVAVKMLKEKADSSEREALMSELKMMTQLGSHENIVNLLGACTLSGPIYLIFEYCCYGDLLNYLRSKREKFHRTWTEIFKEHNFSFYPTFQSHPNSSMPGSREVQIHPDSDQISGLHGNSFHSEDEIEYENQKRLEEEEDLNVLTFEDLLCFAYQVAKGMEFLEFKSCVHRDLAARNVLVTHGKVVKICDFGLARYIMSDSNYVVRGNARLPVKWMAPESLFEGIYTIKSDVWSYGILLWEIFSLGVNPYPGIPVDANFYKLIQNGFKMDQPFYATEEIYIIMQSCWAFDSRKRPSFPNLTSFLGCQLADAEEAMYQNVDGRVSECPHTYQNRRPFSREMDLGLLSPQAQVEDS

[9] = biological target: Non-receptor tyrosine-protein kinase TYK2 (Homo sapiens) (UniProt P29597); conditions: at 1 µM;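 note: values are mean percent inhibition of TYK2 kinase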
Sequence of Non-receptor tyrosine-protein kinase TYK2 (Homo sapiens) (P29597 whole entry): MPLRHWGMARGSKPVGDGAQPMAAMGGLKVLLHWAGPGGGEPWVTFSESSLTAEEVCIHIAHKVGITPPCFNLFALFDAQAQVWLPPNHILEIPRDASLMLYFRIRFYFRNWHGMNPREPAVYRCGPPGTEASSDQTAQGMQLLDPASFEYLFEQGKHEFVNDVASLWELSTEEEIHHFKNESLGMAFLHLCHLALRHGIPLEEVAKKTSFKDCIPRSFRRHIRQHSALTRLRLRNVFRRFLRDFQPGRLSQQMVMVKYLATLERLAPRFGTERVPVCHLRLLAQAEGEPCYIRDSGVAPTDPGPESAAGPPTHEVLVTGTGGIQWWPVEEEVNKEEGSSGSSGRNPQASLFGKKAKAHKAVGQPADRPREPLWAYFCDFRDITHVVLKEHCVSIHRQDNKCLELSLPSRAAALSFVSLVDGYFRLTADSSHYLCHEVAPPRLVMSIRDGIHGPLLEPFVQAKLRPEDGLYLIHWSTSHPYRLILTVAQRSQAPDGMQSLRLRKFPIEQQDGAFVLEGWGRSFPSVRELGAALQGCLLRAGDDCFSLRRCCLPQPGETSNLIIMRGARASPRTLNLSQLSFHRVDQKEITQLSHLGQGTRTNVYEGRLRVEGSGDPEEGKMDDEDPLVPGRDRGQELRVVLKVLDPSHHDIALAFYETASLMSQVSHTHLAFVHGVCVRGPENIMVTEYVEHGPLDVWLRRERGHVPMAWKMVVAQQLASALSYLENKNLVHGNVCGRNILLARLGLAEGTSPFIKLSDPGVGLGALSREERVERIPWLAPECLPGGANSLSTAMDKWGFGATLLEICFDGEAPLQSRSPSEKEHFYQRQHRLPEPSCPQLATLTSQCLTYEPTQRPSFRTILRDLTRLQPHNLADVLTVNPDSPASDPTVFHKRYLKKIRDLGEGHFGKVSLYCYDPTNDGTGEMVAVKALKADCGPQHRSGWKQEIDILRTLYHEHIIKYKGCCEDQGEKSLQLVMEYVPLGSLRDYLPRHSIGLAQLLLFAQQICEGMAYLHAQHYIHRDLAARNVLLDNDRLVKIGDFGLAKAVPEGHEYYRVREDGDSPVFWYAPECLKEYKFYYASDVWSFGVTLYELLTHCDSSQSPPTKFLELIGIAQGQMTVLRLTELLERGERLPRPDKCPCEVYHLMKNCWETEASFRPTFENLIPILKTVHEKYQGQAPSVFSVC

[10] = biological target: T2, Tyrosine-protein kinase receptor TYRO3 (Homo sapiens) (UniProt Q06418); conditions: at 0.1 µM;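 note: reported percentages are averaged inhibition values of TYRO3 kinase activity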
T2 sequence (whole entry): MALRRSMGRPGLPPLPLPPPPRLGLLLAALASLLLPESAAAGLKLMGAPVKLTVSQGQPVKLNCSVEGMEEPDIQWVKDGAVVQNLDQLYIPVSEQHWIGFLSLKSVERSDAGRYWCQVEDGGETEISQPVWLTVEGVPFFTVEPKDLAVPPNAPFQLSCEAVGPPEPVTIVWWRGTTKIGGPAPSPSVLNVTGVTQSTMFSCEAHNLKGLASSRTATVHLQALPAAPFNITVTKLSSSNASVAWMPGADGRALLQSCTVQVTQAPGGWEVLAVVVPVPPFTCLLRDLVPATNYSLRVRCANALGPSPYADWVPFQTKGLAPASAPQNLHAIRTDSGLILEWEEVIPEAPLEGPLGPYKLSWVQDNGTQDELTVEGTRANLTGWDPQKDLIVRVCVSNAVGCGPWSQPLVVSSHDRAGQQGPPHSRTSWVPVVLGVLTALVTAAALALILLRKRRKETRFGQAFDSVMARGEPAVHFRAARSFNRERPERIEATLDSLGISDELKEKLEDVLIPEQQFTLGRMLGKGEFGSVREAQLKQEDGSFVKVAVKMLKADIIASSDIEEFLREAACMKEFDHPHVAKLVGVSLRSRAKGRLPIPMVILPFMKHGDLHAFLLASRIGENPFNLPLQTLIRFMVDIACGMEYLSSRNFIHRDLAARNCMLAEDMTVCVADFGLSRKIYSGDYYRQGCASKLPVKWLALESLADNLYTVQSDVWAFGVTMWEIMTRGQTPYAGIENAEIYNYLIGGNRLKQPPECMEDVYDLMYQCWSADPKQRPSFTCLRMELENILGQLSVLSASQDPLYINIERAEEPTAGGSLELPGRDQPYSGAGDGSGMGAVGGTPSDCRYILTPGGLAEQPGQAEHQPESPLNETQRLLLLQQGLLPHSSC

Sequence of Tyrosine-protein kinase Fgr (Homo sapiens) (P09769 2-529 limits assumed): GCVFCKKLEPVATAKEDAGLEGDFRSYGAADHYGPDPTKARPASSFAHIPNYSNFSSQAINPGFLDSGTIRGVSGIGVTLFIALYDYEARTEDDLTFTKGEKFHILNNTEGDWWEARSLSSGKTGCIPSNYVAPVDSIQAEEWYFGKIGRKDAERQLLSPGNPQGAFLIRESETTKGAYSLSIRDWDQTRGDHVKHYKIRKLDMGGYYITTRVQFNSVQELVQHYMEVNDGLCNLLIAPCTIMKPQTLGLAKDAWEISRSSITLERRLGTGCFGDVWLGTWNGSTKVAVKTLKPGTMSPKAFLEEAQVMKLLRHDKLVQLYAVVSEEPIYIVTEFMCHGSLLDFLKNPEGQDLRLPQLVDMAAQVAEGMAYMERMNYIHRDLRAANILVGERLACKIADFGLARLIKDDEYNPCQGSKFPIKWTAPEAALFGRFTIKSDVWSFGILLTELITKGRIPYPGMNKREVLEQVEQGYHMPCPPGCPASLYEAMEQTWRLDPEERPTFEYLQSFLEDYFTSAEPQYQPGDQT
Sequence of Fibroblast growth factor receptor 4 (Homo sapiens) (P22455 22-802 limits assumed): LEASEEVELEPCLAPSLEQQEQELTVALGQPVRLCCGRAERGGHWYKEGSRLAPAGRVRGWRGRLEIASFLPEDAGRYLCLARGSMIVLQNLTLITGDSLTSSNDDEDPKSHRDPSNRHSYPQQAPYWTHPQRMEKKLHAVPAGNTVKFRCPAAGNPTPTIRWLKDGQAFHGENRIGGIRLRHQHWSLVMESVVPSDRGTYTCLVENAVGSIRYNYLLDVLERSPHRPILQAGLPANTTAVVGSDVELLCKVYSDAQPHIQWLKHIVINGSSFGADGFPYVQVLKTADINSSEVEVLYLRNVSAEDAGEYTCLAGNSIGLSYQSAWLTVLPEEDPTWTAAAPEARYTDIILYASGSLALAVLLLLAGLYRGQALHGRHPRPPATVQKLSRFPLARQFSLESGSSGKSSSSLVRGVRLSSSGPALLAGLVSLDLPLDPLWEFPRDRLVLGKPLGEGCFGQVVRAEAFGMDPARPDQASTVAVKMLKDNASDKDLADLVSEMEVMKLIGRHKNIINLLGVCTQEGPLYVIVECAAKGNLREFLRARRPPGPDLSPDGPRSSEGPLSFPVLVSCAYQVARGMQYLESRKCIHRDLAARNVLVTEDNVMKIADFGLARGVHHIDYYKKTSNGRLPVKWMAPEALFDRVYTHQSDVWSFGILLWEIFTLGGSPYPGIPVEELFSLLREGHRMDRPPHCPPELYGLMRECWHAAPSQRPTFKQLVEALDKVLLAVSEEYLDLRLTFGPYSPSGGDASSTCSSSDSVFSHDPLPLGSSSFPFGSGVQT

Compound	inhibition [1]	inhibition [2]	inhibition [3]	inhibition [4]	inhibition [5]	inhibition [6]	inhibition [7]	inhibition [8]	inhibition [9]	inhibition [10]
CS(=O)(=O)CCNCc1nc(-c2ccc3ncnc(Nc4ccc(OCc5cccc(C(F)(F)F)c5)cc4)c3c2)cs1	0.59%	2.47%	4.41%	-0.29%	-0.5%	7.87%	32.1%	2.62%	-0.77%	0.47%
COc1cccc(-n2nc(C)c3c(N/N=C(\C)c4ccncc4)ncnc32)c1	-0.8%	1.55%	4.36%	-0.52%	-0.07%	0.32%	-1.96%	-4.92%	-0.79%	1.37%
NS(=O)(=O)c1ccc(Nc2cc(-c3cccc(O)c3)n[nH]2)cc1	4.03%	2.88%	6.79%	2.51%	11.9%	5.64%	23.2%	3.16%	-3.05%	3.41%
NS(=O)(=O)c1cccc(Nc2cc(-c3ccc(F)cc3)n[nH]2)c1	2.4%	6.05%	14.4%	2.62%	15.9%	16.3%	67.1%	-2.62%	-1.33%	4.42%
Cc1cc(O)cc(C)c1/C=C/c1cncc(C(=O)N(C)C)c1	2.26%	2.92%	9.21%	2.21%	3.14%	2.14%	2.25%	-0.23%	-2.56%	3.45%
CC(C)c1ccc2c(c1)NC(=O)/C2=N/Nc1ccc(S(N)(=O)=O)cc1	-0.36%	2.93%	15.5%	1.02%	2.87%	4.65%	43.7%	-2.45%	1.48%	-0.25%
CN(C)c1cc2c(Nc3ccc4c(cnn4Cc4ccccc4)c3)ncnc2cn1	7.89%	9.23%	33.2%	1.1%	1.36%	1.97%	1.77%	0.4%	-5.95%	0.23%
c1ccc(Nc2ncc(-c3ccccc3)o2)cc1	0.73%	5.98%	15%	1.21%	11.7%	33.1%	78.8%	5.03%	-4.84%	4.31%
COc1cc(Nc2nccc(-c3cnn4ncccc34)n2)cc(OC)c1	0.03%	6.85%	36.9%	10.4%	30.9%	59.6%	90.8%	27%	31.8%	1.77%
Cc1ccc(Nc2ccnc(Nc3cccc(C(N)=O)c3)n2)cc1O	3.08%	52.6%	72.8%	69.9%	97.8%	18.8%	64.5%	30.1%	16.9%	13.1%
NS(=O)(=O)c1ccc(-c2cc3ccncc3cc2OCc2ccccc2)cc1	4.68%	5.99%	4.64%	0.22%	2.57%	2.19%	2.5%	-4.03%	-0.94%	3.82%
O=C1Nc2ccc(-c3cccnc3)cc2C1=Cc1cc(Br)c(O)c(Br)c1	3.07%	1.1%	7.55%	2.53%	2.06%	1.83%	7.91%	11.8%	6.13%	3.07%
CN(c1ccc(NC(=O)Nc2ccc(OC(F)(F)F)cc2)cc1)c1ccnc(Nc2cccc(S(N)(=O)=O)c2)n1	2.57%	13.8%	57.2%	44.4%	96.1%	28.6%	87.4%	2.56%	-2.45%	3.15%
Cc1ccc(C(=O)NC2CC2)cc1-c1ccc2[nH]ncc2c1	0.32%	-1.47%	1.41%	-2.04%	-1.81%	-3.48%	0.84%	-3.02%	2.43%	-1.74%
C[C@@H](Oc1cc(-n2cnc3ccc(OCC4CCN(C)CC4)cc32)sc1C(N)=O)c1ccccc1C(F)(F)F	-0.61%	2.16%	13.4%	-0.83%	-0.16%	1.99%	11%	3.19%	3.05%	-0.92%
CN(C)C(=O)O[C@@H]1CN[C@@H](C#Cc2cc3ncnc(Nc4ccc(OCc5cccc(F)c5)c(Cl)c4)c3s2)C1	0.26%	4.03%	8.75%	-0.77%	1.01%	-1.89%	-0.37%	-2.1%	0.28%	-0.78%
CN1CCN(C(=O)c2ccc(NC(=O)Nc3ccc(N(C)c4ccnc(Nc5ccc(CS(C)(=O)=O)cc5)n4)cc3)cc2)CC1	3.43%	5.31%	26.3%	21.4%	43.5%	64.7%	83.9%	0.6%	21.6%	2.23%
Nc1nccc(-c2c(-c3ccc(F)cc3)nn3cc(C(F)(F)F)ccc23)n1	0.14%	2.64%	4.08%	-2.26%	0.63%	2.41%	-0.04%	-7.47%	-2.71%	0.03%
NS(=O)(=O)c1ccc(N/N=C2\C(=O)Nc3ccc(Cl)cc32)cc1	0.91%	4.13%	7.63%	2.91%	8.28%	16.4%	66.7%	-0.18%	0.36%	3.25%
CCOc1nccc2c1nc(-c1nonc1N)n2CC	4.2%	6.66%	5.06%	2.14%	2.02%	0.14%	1.3%	-2.2%	1.21%	3.25%
NS(=O)(=O)c1ccc(NC=C2C(=O)Nc3ccc4ncsc4c32)cc1	11.5%	6.25%	36.2%	19.3%	67.6%	47.7%	85.4%	59.9%	63.6%	8.88%
O=S(=O)(CCOCc1ccc(-c2ccc3ncnc(Nc4ccc(OCc5cccc(F)c5)c(Cl)c4)c3c2)o1)c1ccccc1	0.08%	-0.06%	2.31%	-2.31%	0.57%	4.16%	2.25%	-3.61%	-0.44%	-0.84%
COC(=O)c1cncc(/C=C/c2c(C)cc(O)cc2C)c1	0.95%	5.81%	20.9%	0.94%	0.15%	2.01%	3.02%	-1.65%	-3.53%	3.21%
CS(=O)(=O)Nc1cccc(-c2ccc3c(NC(=O)C4CC4)n[nH]c3c2)c1	-2.02%	-0.31%	4.5%	-2.92%	-1.44%	0.45%	0.14%	-1.25%	-0.54%	2.53%
O=C(Nc1ccc(Oc2ccc3[nH]c(NC(=O)c4ccco4)nc3c2)cc1)Nc1cc(C(F)(F)F)ccc1F	-2.3%	1.62%	9.51%	23.6%	78.8%	15%	70.7%	1.75%	-3.76%	5.34%
COc1ccc2ncnc(Nc3ccc(OCc4ccccc4)cc3)c2c1	2.59%	3.7%	15.4%	0.14%	1.06%	0.29%	2.85%	1.85%	-1%	1.22%
c1ccc(Cc2nc3ccc(Nc4ncnc5ccccc45)cc3[nH]2)cc1	-0.04%	5.51%	18.2%	0.86%	4.39%	0.83%	3.55%	4.82%	-0.14%	1.48%
CCS(=O)(=O)c1ccc(OC)c(Nc2ncc(-c3cccc(OC)c3)o2)c1	7.65%	19.9%	65.2%	9.91%	55.9%	16.3%	68%	29.4%	-4.34%	7.64%
